Screening data (PubChem)
TDP1 cell noCPT: qHTS for Inhibitors of human tyrosyl-DNA phosphodiesterase 1 (TDP1): qHTS in cells in absence of CPT. DT40 Tdp1-/- hTDP1 cells, no CPT, ATP luminescence, 48 h. Potency, µM (doses to about 46.2 µM), most hits filed as inhibitors. actives 15% (n = 420,000); further: nearly all actives have a fitted effect of over 55% in size
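Chicken DT40 Tdp1-/- cells stably complemented with human TDP1 were seeded at 400 cells/well with DMSO in place of 20 nM camptothecin. After compound pinning, cells grew at least 48 hr at 37 °C; viability read by CellTiter-Glo luminescence.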
TDP1 cell CPT: qHTS for Inhibitors of human tyrosyl-DNA phosphodiesterase 1 (TDP1): qHTS in cells in presence of CPT | chicken DT40 Tdp1-/-;hTDP1 cells + 20 nM CPT, ATP luminescence, 48 h | Potency, µM (top dose mostly 46.2 µM), actives largely listed as inhibitors | actives 12% (n = 420,000); further: nearly all actives have a fitted effect of over 55% in size
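Cell growth measured by CellTiter-Glo luminescence after a minimum 48 h, 37 C compound exposure with 20 nM CPT in Tdp1-knockout DT40 cells stably expressing hTDP1, seeded 400/well; qHTS titration format.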
ClpP mod: qHTS Assay for Activators of ClpP; purified B. subtilis ClpP, FRET peptide cleavage, 20 min; Potency, µM (highest dose often 57.5 µM); actives 1.9% (n = 340,000); AID 651965, 2013; active means well fitted falling curve with a large enough effect; inconclusive means small, poorly fitted or top-dose-only effect; inactive means no such curve, though single readings can be large or run the other way; further: the source files actives as falling curves though it sought activators and does not explain the sign; nearly all actives have a fitted effect of over 65% in size
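Purified B. subtilis ClpP, 10 microg/mL final in Tris/HCl pH8 with KCl, BSA, glycerol and Tween-20, cleaved an Abz/nitrotyrosine-quenched decapeptide. Fluorescence (ex 320, em 430) was read at 0 and 20 min at room temperature. Delta was normalized to 5.8 microM ADEP and DMSO/no-enzyme controls.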
IL-1B inflam inh: qHTS for Inhibitors of Inflammasome Signaling: IL-1-beta AlphaLISA Primary Screen. THP-1 LPS/ATP IL-1B secretion, AlphaLISA, 16 h; hits give low values. actives 4.7% (n = 360,000). activity change, % at 57.5 µM; in the data active means activity change below about -50%; inconclusive means mostly about -30% to -49%
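THP-1 cells pretreated 1 hr with compounds (up to 57.5 uM final), then stimulated with LPS (250 ng/mL final) plus ATP (1.25 mM final); secreted IL-1B measured by AlphaLISA after 16 hr, decreased signal indicating inhibition.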
DRD3 agonist: qHTS of D3 Dopamine Receptor Agonist: qHTS; actives 0.58% (n = 410,000); max activation, %; D3R DiscoveRx beta-arrestin cells, luminescence, 90 min; in the data active means max activation above about 30%
Target sequence (P35462 whole entry, looked up): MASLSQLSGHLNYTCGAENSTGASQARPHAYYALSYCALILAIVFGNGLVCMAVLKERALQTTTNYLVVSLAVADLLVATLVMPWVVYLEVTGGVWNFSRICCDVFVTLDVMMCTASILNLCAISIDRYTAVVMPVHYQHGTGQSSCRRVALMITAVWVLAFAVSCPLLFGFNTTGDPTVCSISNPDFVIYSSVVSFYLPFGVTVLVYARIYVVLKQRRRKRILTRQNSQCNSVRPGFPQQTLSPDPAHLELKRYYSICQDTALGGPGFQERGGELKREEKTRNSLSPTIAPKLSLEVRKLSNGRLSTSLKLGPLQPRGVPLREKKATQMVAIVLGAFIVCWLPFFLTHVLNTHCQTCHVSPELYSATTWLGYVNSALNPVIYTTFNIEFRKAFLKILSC
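Agonist-mode cell screen: cells plated at 1500/well and incubated overnight at 37 °C, then exposed to library compounds for 90 min at 37 °C. Detection reagent was added for 30–60 min at room temperature, and luminescence was read.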
D3 antag: qHTS of D3 Dopamine Receptor Antagonist: qHTS. max response, negative = inhibition, %. D3R cells, DiscoveRx beta-arrestin luminescence, antagonist mode; hits give low values. actives 2.5% (n = 360,000); in the data active means max response below about -50%; inconclusive means no clear call, values can overlap the other calls
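Cells plated overnight at 1500 cells/well, then exposed to library compounds with dopamine controls for 90 minutes at 37 degrees C. DiscoveRx reagent added for 30–60 minutes at room temperature; luminescence read, quantitative HTS format.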
A number is an active result; - = inactive; ? = inconclusive; . = no result given; [ ] = remark or other dose. Compounds with a hit are over-represented: about 21% of the library has one in this group of screens. Unless noted, the call rests on the fitted dose curve; in most records, active means well fitted inhibition curve with a large enough effect; inconclusive means small, poorly fitted or top-dose-only effect; inactive means flat fitted curve, though single readings scatter.

SMILES | TDP1 cell noCPT | TDP1 cell CPT | ClpP mod | IL-1B inflam inh | DRD3 agonist | D3 antag
CCOCCCNC(=O)C1CCN(C(=O)c2cc3sccc3n2C)CC1 | - | - | - | . | - | .
S=C(c1ccc(N2CCCC2)c(Br)c1)N1CCCCC1 | 23µM | 21µM | - | - | - | ?
COc1ccc(CNC(=O)c2c(O)c3ccccc3n(C)c2=O)cc1 | - | - | - | - | - | -
CCOC(=O)c1nc(C)nc(Sc2n[nH]c(-c3cc(Cl)cc(Cl)c3)n2)c1C | ? | - | . | - | - | -
COc1ccc(C(=O)N2CCC3(CCCN(c4cccc(-c5ccccc5)c4)C3)CC2)cc1 | 21µM | ? | . | . | . | .
CC1Cc2ccccc2N1C(=O)c1ccc2c(c1)OCO2 (configuration not stated) | - | ? | - | -64 | - | -
Nc1nc(CN2CCN(c3ccccc3F)CC2)nc(Nc2ccccc2)n1 | ? | 23.1µM | - | - | - | ?
CC(=O)c1cc(-c2ccccc2)n(CCC(=O)NCc2ccc(C)cc2)c1C | ? | ? | - | . | - | .
CCOc1ccccc1N1CCN(C(=O)c2ccc(S(=O)(=O)Nc3ccccc3)cc2)CC1 | ? | 18µM | - | - | - | -
O=C(NC(=S)Nc1ccccc1Cl)C1CC1 | - | - | - | - | - | ?
O=C(COc1ccc2c(c1)OCO2)NC12CC3CC(CC(C3)C1)C2 | ? | ? | - | - | - | -
CCC1=Nc2cc(C(=O)NCc3ccc(C)cc3)ccc2Sc2ccc(C)cc21 | 8.2µM | 7.3µM | - | . | - | .
COc1ccc([C@@H]2[C@@H]3C(=O)N(C(C)(C)C)C(=O)[C@@H]3[C@]3(C)C(=O)N(c4cccc(Cl)c4)C(=O)N23)cc1 | - | - | - | - | - | -
CNC(=O)c1ccc2nc(-c3ccccc3)c(-c3ccccc3)nc2c1 | ? | ? | - | . | . | .
O=C1NC(=O)C2(CCCCCCC2)N1 | - | - | . | - | - | -
Cc1cc(C)n2cc(CSc3nncn3C)nc2n1 | - | - | . | - | - | -
N#C/C(=C\c1ccccc1)C(=O)N(c1ccccn1)C1CCCCC1 | 18µM | ? | - | -98 | - | -
Cc1ccc(NC(=O)CCC(=O)N/N=C/c2cc([N+](=O)[O-])ccc2O)cc1 | ? | ? | - | - | - | -
CCN1C(=O)[C@@H]2[C@@H](c3ccc(SC4CCCCC4)cc3)N3CCC[C@@]3(C(=O)OC)[C@@H]2C1=O | 21µM | ? | - | - | - | -
COc1cc(-c2cnc3c(NC=O)cc(-c4cccc(C(F)(F)F)c4)cn23)cc(OC)c1OC | 5.17µM | 5.8µM | - | - | - | -
CC(=O)Nc1ccc(/C=C/c2ccc3cccc([N+](=O)[O-])c3n2)cc1 | ? | ? | - | - | - | -
Cc1ccc(OCCN2C(=O)C(=O)c3cc(C)ccc32)cc1 | ? | 0.92µM | - | - | - | ?
